Laboratory results from PubChem BioAssay AID1709 (National Center for Advancing Translational Sciences (NCATS), 2009).
Active and inactive are the calls of the source.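 How the source made its calls: active means lower max turbidity than the uninhibited signal, meaning microtubule assembly was blocked; inactive means reaching the full max turbidity.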

assay: Assay for Inhibitors of Tau-Mediated Microtubule Assembly; details: purified tubulin + K18 tau, A340 turbidity kinetics, 45 min, at 50 µM; half-max time: measured here: time to half-max turbidity, stronger effect = higher value; max turbidity: stronger effect = lower value
Excerpt: NIH Molecular Libraries Probe Production Network [MLPCN] NIH Chemical Genomics Center [NCGC] MLPCN Grant: X01 MH083262-01 Assay Provider: Carlo Ballatore, University of Pennsylvania NCGC Assay Overview: The microtubule-associated protein tau is an abundant protein in the axons of neurons that stabilizes microtubules. With its ability to modulate microtubule dynamics, tau contributes directly or indirectly, to key structural and regulatory cellular functions. Particularly important is the influence tau exerts on axonal transport, which allows signaling molecules, trophic factors and other essential cellular constituents to travel along the axons. Under pathological conditions, tau becomes sequestered into insoluble aggregates called neurofibrillary tangles. This phenomenon is believed to have pathological consequences by promoting axonal transport deficits that ultimately lead to synaptic dysfunction and neuronal loss. Because tau binds and stabilizes microtubules, tau fibrillization inhibitors were tested whether they interfere with tau-mediated tubulin polymerization. An in vitro assay was used where purified brain tubulin monomers were assembled into microtubules after the addition of GTP and tau. Microtubule assembly was monitored by the change in absorbance at 340 nm. Hong, M., Zhukareva, V., Vogelsberg-Ragaglia, V., Wszolek, Z., Reed, L., Miller, B. I., Geschwind, D. H., Bird, T. D., McKeel, D., Goate, A., Morris, J. C., Wilhelmsen, K. C., Schellenberg, G. D., Trojanowski, J. Q., and Lee, V. M. Y. (1998) Science 282, 1914-1917.
NCGC Assay Protocol Summary: Lyophilized bovine brain tubulin was reconstituted in RAB (100 mM MES, pH 6.9; 1 mM EDTA; 0.5 mM MgSO4) at a concentration of 10 mg/ml. Compounds (50 uM) were added to K18 tau (40 uM) in RAB and pre-incubated at room temperature for 60 minutes. To initiate the MT assembly reaction, 8.25 ul per well of 10 mg/ml tubulin was dispensed on a UV-clear 384-well plate, followed by 1.0 ul of 100 mM GTP in RAB and 41.25 ul of the compound:tau mixture. […] The plate was incubated in a Spectramax M5 plate reader at 37 C and the absorbance at 340 nm was read every minute for 45 minutes.

Row | Structure (SMILES) | max turbidity | half-max time [min]
1 | COC(=O)c1nn(-c2ccc(OC)cc2)c(=O)c2c(N)sc(C)c12 | 0.579 (inactive) | 13.3
2 | O=C(Cc1ccccc1)Nc1sc2c(c1C(=O)Nc1ccc(Cl)cc1)CCCC2 | 0.682 (inactive) | 10
3 | CCOC(=O)c1nn(-c2ccc(OC)cc2)c(=O)c2c(N)scc12 | 0.782 (inactive) | 12.7
4 | COC(=O)c1c(NC(=O)C(C)(C)C)sc2c1C(C(=O)OC)CC2 (stereo unspecified) | 0.839 (inactive) | 12.9
5 | COC(=O)c1c(NC(=O)CCCOc2cccc(C)c2)sc2c1C(C(=O)OC)CC2 (stereo unspecified) | 0.825 (inactive) | 12
6 | CCOC(=O)c1nn(-c2ccccc2)c(=O)c2c(N)scc12 | 0.65 (inactive) | 12.3
7 | COC(=O)c1c(NC(=O)CCCOc2ccc(C)cc2)sc2c1C(C(=O)OC)CC2 (stereo unspecified) | 0.764 (inactive) | 11.1
8 | COC(=O)c1c(NC(=O)CCCOc2ccc(C(C)(C)C)cc2)sc2c1C(C(=O)OC)CC2 (stereo unspecified) | 1.01 (inactive) | 12.6
